Screening results: PubChem BioAssay, National Center for Advancing Translational Sciences (NCATS)
Compounds with a hit are over-represented: about 7.6% of the library has one in this group of screens.
BRCA1 expr up: increases BRCA1 expression. MCF7-BRCA1-FFLuc reporter, luminescence, 48 h; response scale: scaled: vehicle 0%, 10 µM genistein 100%. 380,000 compounds, 1.1% hits. Potency, µM (doses to about 46.1 µM), inactives show top-dose activation, usual class: activators; also: potency is read from the fitted curve at half-maximal effect; nearly all actives have a fitted effect of over 80% in size
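Cells: MCF7-BRCA1-FFLuc, 2000/well. Exposure: 48 h, 37 °C, 5% CO2. Read: luminescence, 15 min post-substrate. Controls: genistein 10 microM (maximal activation), DMSO (neutral).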
p53 reactivation: mutant p53 re-activation in reporter cells. H1299 p53-A138V BP100-luciferase reporter, luminescence, 24 h. Potency, µM (highest dose often 92.2 µM), for the others: at the top dose activity change, positive = activation, actives largely listed as activators. 320,000 compounds, 0.063% hits. AID 504706; also: potency is read from the fitted curve at half-maximal effect; % of control where 0% means no effect; nearly all actives have a fitted effect of over 45% in size
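p53-null H1299 cells stably carrying temperature-sensitive p53-A138V and a BP100-luciferase reporter were pinned with compounds (4-point, 1:5 series) and held 24 hrs at 37 deg C. Luminescence was read 10 min after detection reagent.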
Gal4-VP16 FLuc: Gal4-VP16 reporter inhibition counter-screen; Drosophila S2 Gal4-VP16 UAS-luciferase, luminescence, 20 h; Potency, µM (titrated, usually from 53.6 µM), without a hit: top-dose activity, negative = inhibition, usual class: inhibitors; 310,000 compounds, 3.5% hits;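 also: Gal4-VP16 expression switched on by copper sulfate through the metallothionein promoter; potency is read from the fitted curve at half-maximal effect; % is scaled to controls: 0 for no effect and ±100 for the full control effect; nearly all actives have a fitted effect of over 50% in size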
RORg inh: ROR gamma (mouse) transcription inhibition; Potency, µM (doses to about 53.6 µM), without a hit: top-dose activity change, negative = inhibition, actives largely listed as inhibitors; 310,000 compounds, 5.4% hits; Drosophila S2 Gal4-RORgamma UAS-luciferase reporter, 20 h; also: potency is read from the fitted curve at half-maximal effect; % is scaled to controls: 0 for no effect and ±100 for the full control effect; nearly all actives have a fitted effect of over 60% in size
Target sequence (P51450 whole entry, looked up, the tested form may be a part): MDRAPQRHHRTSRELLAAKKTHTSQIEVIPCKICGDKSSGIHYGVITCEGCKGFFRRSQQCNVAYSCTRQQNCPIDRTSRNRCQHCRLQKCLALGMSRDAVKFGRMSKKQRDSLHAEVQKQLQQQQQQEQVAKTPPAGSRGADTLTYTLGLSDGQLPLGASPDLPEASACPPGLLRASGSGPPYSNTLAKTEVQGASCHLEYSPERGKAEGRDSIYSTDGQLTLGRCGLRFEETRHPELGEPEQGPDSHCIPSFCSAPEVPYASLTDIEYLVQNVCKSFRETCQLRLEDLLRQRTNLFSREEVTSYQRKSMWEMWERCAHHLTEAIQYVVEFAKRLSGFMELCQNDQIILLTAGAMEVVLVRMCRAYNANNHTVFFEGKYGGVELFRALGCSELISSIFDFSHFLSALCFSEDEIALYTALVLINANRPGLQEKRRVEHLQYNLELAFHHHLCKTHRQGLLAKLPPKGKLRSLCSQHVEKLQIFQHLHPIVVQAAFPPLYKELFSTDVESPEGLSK
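Drosophila Schneider cells stably carrying a metallothionein-driven Gal4 DBD–ROR gamma fusion and a UAS-Photinus luciferase reporter were exposed to compound for 1 hr, then induced with copper sulfate (700 uM final) for 20 hr at ambient temperature before luminescence reading.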
Giardia killer: Giardia lamblia killing | Giardia lamblia trophozoite viability | activity change, % at 7.66 µM, hits read low | 340,000 compounds, 0.15% hits; in the data active = activity change below about -80%; inconclusive = between about -30% and that limit;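 also: parasites exposed to compound for two days anaerobically before the ATP read; % is scaled to controls: 0 for no effect and ±100 for the full control effect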
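Anaerobic 48 hrs incubation at 37 deg C of 100 trophozoites/well with test compounds; ATPLite 1-Step luminescence, 15-30 min RT, reports cellular ATP as viability.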
ELG1 DNA repair: blocks ELG1-dependent DNA repair in HEK293T cells; HEK293T ELG1-luciferase reporter, luminescence, 16 h; DNA damage induced by 5-fluorouridine; Potency, µM (series often up to 46.1 µM), inactives show top-dose activity change, negative = inhibition, most hits filed as inhibitors; 330,000 compounds, 2.3% hits; also: potency is read from the fitted curve at half-maximal effect; % is scaled to controls: 0 for no effect and ±100 for the full control effect; nearly all actives have a fitted effect of over 55% in size
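Overnight (16 hr) co-exposure of 2,000 cells/well to 5-fluorouridine and compound at 37 °C preceded detection. Luciferase was quantified via ONE-Glo luminescence; loss of signal denotes inhibition.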
* marks the source's active call; other numbers are inactive results. Unless noted, calls follow the shape of the dose curve; as a rule, active = well fitted curve in the direction sought with a large enough effect; inconclusive = small, poorly fitted or top-dose-only effect, or another doubt; inactive = no such curve, though single readings can be large; an effect the other way counts as inactive or inconclusive.

What do the screens show for `CCOC(=O)C1(C)CCN1C(=O)c1ccc(OC)cc1OC` (centres undefined)?
BRCA1 expr up: 0%

How did CSc1nnc2sc3cc(C)ccc3n12 do in these assays?
BRCA1 expr up: 37%

What do the screens show for `O=C(Nc1ccc(NC(=O)c2ccccc2F)cn1)c1ccco1`?
BRCA1 expr up: inconclusive; p53 reactivation: 3%; Gal4-VP16 FLuc: 13µM*; RORg inh: 14µM*; Giardia killer: inconclusive; ELG1 DNA repair: inconclusive

What do the screens show for `CC(=O)c1c(C)[nH]c(C(=O)N2CCN(S(=O)(=O)c3ccc(C)cc3C)CC2)c1C`?
BRCA1 expr up: -15%; p53 reactivation: 14%; Giardia killer: 12; ELG1 DNA repair: inconclusive

How did CCOc1ccc(NS(=O)(=O)c2ccc(C(=O)N3CCCCC3)cc2)cc1 do in these assays?
BRCA1 expr up: -20%; p53 reactivation: -7%; Gal4-VP16 FLuc: inconclusive; RORg inh: inconclusive; Giardia killer: 11; ELG1 DNA repair: -15%

Results for C/C(=N\NC(=O)c1ccncc1)c1ccc(NC(=O)c2ccc(Cl)cc2)cc1 ?
BRCA1 expr up: 75%; p53 reactivation: inconclusive; Gal4-VP16 FLuc: -3%; RORg inh: 26%; Giardia killer: -15; ELG1 DNA repair: inconclusive

How did Clc1cccc(/C=N/Nc2nnc(Cl)c3ccccc23)c1 do in these assays?
BRCA1 expr up: -1%; p53 reactivation: 19%; Gal4-VP16 FLuc: inconclusive; RORg inh: 3.2µM*; Giardia killer: 6; ELG1 DNA repair: inconclusive

Results for COC(=O)c1c(NC(=O)COC(=O)c2ccccn2)sc(C)c1C ?
BRCA1 expr up: 7%; p53 reactivation: 3%; Giardia killer: 16; ELG1 DNA repair: 0%

How did COC(=O)c1cccc(NC(=O)c2ccc3c(c2)C(=O)N(CC2CCCO2)C3=O)c1 (centres undefined) do in these assays?
BRCA1 expr up: 38%; p53 reactivation: -1%; Gal4-VP16 FLuc: -2%; RORg inh: 27%; Giardia killer: -6; ELG1 DNA repair: -21%

Results for CC(=O)c1nccs1 ?
BRCA1 expr up: -6%; p53 reactivation: 4%; Gal4-VP16 FLuc: 7%; RORg inh: 7%; Giardia killer: -19; ELG1 DNA repair: 14%

Results for COc1ccc(NS(=O)(=O)c2ccc(C(=O)N(C)Cc3ccc(C)o3)cc2)cc1 ?
BRCA1 expr up: -14%; p53 reactivation: 0%; Giardia killer: -5; ELG1 DNA repair: 0%

What do the screens show for `COc1ccc(N2C(=O)CC(Sc3n[nH]c(-c4cccc(C)c4)n3)C2=O)cc1` (centres undefined)?
BRCA1 expr up: 45%; p53 reactivation: 15%; Gal4-VP16 FLuc: inconclusive; RORg inh: 23%; Giardia killer: 8; ELG1 DNA repair: inconclusive

What do the screens show for `CC(C)(C)NC(=O)CSc1nc2ccc(NC(=O)CSc3nnnn3Cc3ccccc3)cc2s1`?
BRCA1 expr up: -49%; p53 reactivation: 0%; Gal4-VP16 FLuc: 11µM*; RORg inh: -41%; Giardia killer: -9; ELG1 DNA repair: 2.9µM*

Results for COc1ccc(CC(=O)N(Cc2ccccc2)c2cccc(C)c2)cc1OC ?
BRCA1 expr up: -20%; p53 reactivation: -8%; Gal4-VP16 FLuc: 15%; RORg inh: -19%; Giardia killer: 0; ELG1 DNA repair: 6%

What do the screens show for `CCc1ccc(OCC(=O)NC(=S)Nc2ccc(C(=O)O)cc2)cc1`?
BRCA1 expr up: -5%; p53 reactivation: 0%; Gal4-VP16 FLuc: -5%; RORg inh: 21%; Giardia killer: 15; ELG1 DNA repair: 6%

What do the screens show for `CCCc1ccc(/C=C2\C(=O)c3ccccc3C(O)=C2C(=O)OCC)cc1`?
p53 reactivation: inconclusive; Gal4-VP16 FLuc: inconclusive; RORg inh: 11µM*; ELG1 DNA repair: inconclusive

How did CC(=O)c1cccc(NCC(=O)Nc2cccc(S(=O)(=O)N3CCCCC3)c2)c1 do in these assays?
BRCA1 expr up: -23%; p53 reactivation: -2%; Giardia killer: 5; ELG1 DNA repair: inconclusive

How did Cc1ccc(C(=O)Nc2cccc([N+](=O)[O-])c2)cc1S(=O)(=O)Nc1ccc(NC(=O)c2ccccc2)cc1 do in these assays?
BRCA1 expr up: -54%; p53 reactivation: -3%; Gal4-VP16 FLuc: 0%; RORg inh: inconclusive; Giardia killer: -13; ELG1 DNA repair: 5.2µM*

What do the screens show for `CC(C)CC(NC(=O)C1CCC(=O)N1)C(=O)NC(CC(C)C)C(=O)N1CCCC1C(N)=O` (centres undefined)?
BRCA1 expr up: -3%; p53 reactivation: 6%; Gal4-VP16 FLuc: -12%; RORg inh: -13%; Giardia killer: -4; ELG1 DNA repair: -3%

How did O=C(CCn1nnc(-c2cccs2)n1)NC1CCCCC1 do in these assays?
BRCA1 expr up: 1%; p53 reactivation: -3%; Gal4-VP16 FLuc: 12%; RORg inh: 29%; Giardia killer: 3; ELG1 DNA repair: 4%

Results for CCc1ccc(C2=NN(CCC(=O)NC3CC3)C(=O)CC2)cc1 ?
p53 reactivation: -6%; Gal4-VP16 FLuc: 0%; RORg inh: -2%; ELG1 DNA repair: 9%

What do the screens show for `O=C(NC(=S)NNC(=O)c1cccs1)c1ccccc1`?
BRCA1 expr up: -34%; p53 reactivation: 17%; Gal4-VP16 FLuc: 16µM*; RORg inh: 5.6µM*; Giardia killer: -20; ELG1 DNA repair: 13%

Results for Cc1cccc(S(=O)(=O)Nc2ccc(-c3nc4ccc(C)cc4s3)cc2)c1 ?
BRCA1 expr up: inconclusive; p53 reactivation: inconclusive; Gal4-VP16 FLuc: -25%; RORg inh: 5.6µM*; Giardia killer: 22; ELG1 DNA repair: inconclusive

Results for CC(CN1CCOCC1)OC(=O)c1ccc(Br)cc1 (centres undefined) ?
BRCA1 expr up: -32%; p53 reactivation: 4%; Gal4-VP16 FLuc: inconclusive; RORg inh: 2µM*; Giardia killer: 7; ELG1 DNA repair: -2%

Results for Cc1cc(/C(N)=N/OC(=O)c2ccc(Cl)cc2)no1 ?
BRCA1 expr up: 7.9µM*; p53 reactivation: 14%; Gal4-VP16 FLuc: -8%; RORg inh: -3%; Giardia killer: 13; ELG1 DNA repair: inconclusive

Results for CCSc1ccccc1C(=O)Nc1nc2ccccc2c(=O)[nH]1 ?
BRCA1 expr up: -2%; p53 reactivation: -2%; Gal4-VP16 FLuc: 15%; RORg inh: 32%; Giardia killer: 3; ELG1 DNA repair: inconclusive
